The results in this text go back to PubChem BioAssay (NCATS).

Results filed as inconclusive are left out. Where a call stands in place of a potency, no number is given. Active and inactive are the calls of the source. The call rests on the fitted dose curve; in most records, active means well fitted curve in the direction sought with a large enough effect; inconclusive means small, poorly fitted or top-dose-only effect, or another doubt; inactive means no such curve, though single readings can be large; an effect the other way counts as inactive or inconclusive.

Sequence of Cytochrome P450 2C19 (Homo sapiens) (P33261 whole entry, looked up): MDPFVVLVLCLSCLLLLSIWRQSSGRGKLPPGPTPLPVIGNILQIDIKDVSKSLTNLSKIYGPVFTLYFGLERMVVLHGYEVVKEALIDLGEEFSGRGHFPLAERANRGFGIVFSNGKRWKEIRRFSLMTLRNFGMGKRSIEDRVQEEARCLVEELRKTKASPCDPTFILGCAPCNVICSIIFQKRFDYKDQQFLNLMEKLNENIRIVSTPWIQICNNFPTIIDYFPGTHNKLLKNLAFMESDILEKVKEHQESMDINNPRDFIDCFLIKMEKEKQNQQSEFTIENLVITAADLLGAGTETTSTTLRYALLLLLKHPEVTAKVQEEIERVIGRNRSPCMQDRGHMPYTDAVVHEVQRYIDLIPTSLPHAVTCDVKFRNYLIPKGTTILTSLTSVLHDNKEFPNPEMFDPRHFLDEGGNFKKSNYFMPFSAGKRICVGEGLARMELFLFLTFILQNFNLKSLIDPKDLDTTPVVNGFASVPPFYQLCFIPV
Sequence of Cytochrome P450 2D6 (Homo sapiens) (P10635 whole entry, looked up): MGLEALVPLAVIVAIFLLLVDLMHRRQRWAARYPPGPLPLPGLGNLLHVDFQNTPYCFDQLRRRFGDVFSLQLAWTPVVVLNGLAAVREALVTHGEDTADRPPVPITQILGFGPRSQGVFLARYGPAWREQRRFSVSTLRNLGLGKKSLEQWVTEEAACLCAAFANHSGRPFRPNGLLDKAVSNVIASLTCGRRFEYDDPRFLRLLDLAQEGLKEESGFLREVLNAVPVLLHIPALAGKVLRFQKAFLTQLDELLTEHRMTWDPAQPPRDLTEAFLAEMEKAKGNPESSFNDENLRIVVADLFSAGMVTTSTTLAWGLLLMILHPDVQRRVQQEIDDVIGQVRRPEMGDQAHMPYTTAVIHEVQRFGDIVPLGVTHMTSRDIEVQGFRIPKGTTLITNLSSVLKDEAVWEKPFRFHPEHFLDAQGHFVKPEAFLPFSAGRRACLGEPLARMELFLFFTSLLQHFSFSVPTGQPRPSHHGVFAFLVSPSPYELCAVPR

In the first assay the target is Cytochrome P450 3A4 (Homo sapiens) (UniProt P08684). The assay can be described thus: qHTS Assay for Inhibitors and Substrates of Cytochrome P450 3A4 (AID 884). Further: nearly all actives have a fitted effect of over 50% in size. The note with it: recombinant CYP3A4, Luciferin-PPXE luminescence; series mostly up to 57.1 µM. The essentials: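 20 nM human CYP3A4 with 25 uM Luciferin-PPXE (at KM) in 200 mM KPO4, preincubated 10 min with compound; NADPH regeneration started a 60 min RT reaction. Luciferin detected by luminescence, normalized to 57 uM ketoconazole as full inhibition.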
Sequence of Cytochrome P450 3A4 (Homo sapiens) (P08684 whole entry, looked up): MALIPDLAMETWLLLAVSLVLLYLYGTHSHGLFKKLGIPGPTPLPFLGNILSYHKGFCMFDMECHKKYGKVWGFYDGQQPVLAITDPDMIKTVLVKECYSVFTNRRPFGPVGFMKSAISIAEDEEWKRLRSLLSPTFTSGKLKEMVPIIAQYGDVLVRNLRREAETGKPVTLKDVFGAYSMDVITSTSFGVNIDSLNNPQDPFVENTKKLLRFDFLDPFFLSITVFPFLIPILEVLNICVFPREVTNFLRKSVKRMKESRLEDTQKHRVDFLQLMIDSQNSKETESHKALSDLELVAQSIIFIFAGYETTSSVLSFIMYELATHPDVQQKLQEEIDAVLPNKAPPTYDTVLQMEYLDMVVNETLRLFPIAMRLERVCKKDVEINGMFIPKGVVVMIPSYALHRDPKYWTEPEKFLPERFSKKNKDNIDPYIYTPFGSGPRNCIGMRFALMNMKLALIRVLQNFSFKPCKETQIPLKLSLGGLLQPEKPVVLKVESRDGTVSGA
For `NC(N)=NS(=O)(=O)c1ccc(N)cc1`, the result was inactive. On the same count and under the same terms, the value for `Cc1[nH]c(C)c(Cl)c(=O)c1Cl` was “inactive”; that for `C[n+]1ccccc1/C=N/O` was “inactive”.

As for `NS(=O)(=O)c1cc(C2(O)NC(=O)c3ccccc32)ccc1Cl` (configuration not stated), the result was inactive.

As for `Cc1cccc(C(=O)O)c1O`, the result was inactive. Consider `Cc1c(NC(C)C)c(=O)n(-c2ccccc2)n1C`, for which the result was inactive.

On to `C/C=C/C(=O)N(CC)c1ccccc1C`, for which the outcome was inactive. On the same count and under the same terms, next, `NC(=O)c1ccc([N+](=O)[O-])cc1Cl`: “inactive”.

For the compound `CC(N)CCCC(C)(C)O` (configuration not stated), the outcome was inactive. On the same count and under the same terms, next, `O=c1[nH]cnc2nc[nH]c12`: “inactive”. On the same count and under the same terms, the value for `O=C(O)c1cc(=O)c2ccccc2o1` was “inactive”. Turning to `Cn1c([N+](=O)[O-])cnc1COC(N)=O`, the result was inactive.

The target of a further assay is Cytochrome P450 2D6 (Homo sapiens) (UniProt P10635). The assay can be described thus: qHTS Assay for Inhibitors and Substrates of Cytochrome P450 2D6 (AID 891). Further: potency means the concentration at half of the fitted maximal effect; nearly all actives have a fitted effect of over 60% in size. As to conditions: recombinant CYP2D6, luciferin-ME EGE luminescence; series mostly up to 11.4 µM. The essentials:
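Human CYP2D6 (5 nM) with 30 uM Luciferin-ME EGE (at Km) in 100 mM KPO4, compound preincubated 10 min, then NADPH regeneration system for 60 min at room temperature. Luciferin read by luminescence; normalized to 1.43 uM quinidine.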
(In qHTS, concentration-response curves come from the screen itself.)
With `CCN(CC)CCOC(=O)C(c1ccccc1)c1ccccc1`, the Potency was 5010 nM (active). Take `CC[N+](C)(CC)CCOC(=O)C1c2ccccc2Oc2ccccc21`: the Potency was 3980 nM (active). Take `CC[N+](CC)(CC(=O)Nc1c(C)cccc1C)Cc1ccccc1`: the Potency is 7.9 nM (active).

With `CC(=O)SC[C@@H](Cc1ccccc1)C(=O)NCC(=O)OCc1ccccc1`, the Potency is 316 nM (active).

A further assay has as its target Cytochrome P450 2C19 (Homo sapiens) (UniProt P33261). Kind of assay: qHTS Assay for Inhibitors and Substrates of Cytochrome P450 2C19 (AID 899). Further: nearly all actives have a fitted effect of over 60% in size. Further: potency means the concentration at half of the fitted maximal effect. As to conditions: recombinant CYP2C19, luciferin-H EGE luminescence; series mostly up to 25.6 µM. The essentials:
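In 50mM KPO4, the reaction held 5nM enzyme and KM-level (10uM) Luciferin-H EGE; it ran 60 min at 37C after NADPH regeneration and a 10 min compound preincubation. Luminescence values were scaled to 57uM ketoconazole as complete inhibition.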
For `CCc1cccc(CC)c1NC(=O)CN(CC(=O)O)CC(=O)O`, the Potency result was “inactive”. For the compound `O=C1c2ccccc2S(=O)(=O)N1CCCCN1CCN(c2ncccn2)CC1`, the Potency was 631 nM (active). For the compound `CC(=O)SC[C@@H](Cc1ccccc1)C(=O)NCC(=O)OCc1ccccc1`, the Potency was 126 nM (active).

System in a further assay: not listed separately
Kind of assay: Confirmation and Secondary Assay for Modulators of Hemoglobin Beta Chain Splicing at IVS2 654 locus (AID 910).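 Further: per-well total GFP intensity by laser scanning cytometry after 2-day treatment.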 The note with it: HeLa EGFP-654 splicing reporter, GFP fluorescence, 48 h; series mostly up to 46.1 µM. A digest of the protocol: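 HeLa cells stably carrying EGFP interrupted by mutant beta-globin IVS2-654 intron (CMV-driven) were treated with compound for 2 days at 37C; corrected splicing was scored as total peak GFP intensity per well (488 nm excitation, 500-520 nm emission).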
Take `NC(N)=NS(=O)(=O)c1ccc(N)cc1`: the outcome was inactive. Still for that read-out and setting: next, `CN1CCCN=C1COC(=O)C(O)(c1ccccc1)C1CCCCC1` (configuration not stated): “inactive”; `NCc1ccc(S(N)(=O)=O)cc1`: “inactive”; `CCN(CC)CCOC(=O)C(c1ccccc1)c1ccccc1`: “inactive”. As for `COc1ccc2cc(CCC(C)=O)ccc2c1`, the compound was called inactive. Turning to `Cc1[nH]c(C)c(Cl)c(=O)c1Cl`, the outcome was inactive. For `Cc1cc(O)cc(C)c1Cl`, the compound was called inactive. Regarding `COc1ccccc1OCC(O)CO` (configuration not stated), the compound was classed as inactive. The same measure, in the same setting: the value for `NS(=O)(=O)c1cc2c(cc1C(F)(F)F)NCNS2(=O)=O` was “inactive”; that for `C[n+]1ccccc1/C=N/O` was “inactive”. As to `NS(=O)(=O)c1cc(C2(O)NC(=O)c3ccccc32)ccc1Cl` (configuration not stated), the call was inactive. For `Nc1ccc(C(=O)Oc2ccccc2)c(O)c1`, the compound was called inactive. Still for that read-out and setting: the value for `Cc1cccc(C(=O)O)c1O` was “inactive”. With `COc1ccc(NS(=O)(=O)c2ccc(N)cc2)nn1`, the outcome was inactive. For `CC(C)=CCC/C(C)=C/CO`, the compound was classed as inactive. Regarding `Cc1c(NC(C)C)c(=O)n(-c2ccccc2)n1C`, the compound was called inactive. As to `CCS(=O)(=O)CCn1c([N+](=O)[O-])cnc1C`, the result was inactive. Consider `C/C=C/C(=O)N(CC)c1ccccc1C`, for which the compound was called inactive. For `CNCc1ccccc1`, the call was inactive. On to `NC(=O)c1ccc([N+](=O)[O-])cc1Cl`, for which the compound was classed as inactive.

Turning to `CC(=O)Oc1cccc(O)c1`, the compound was classed as inactive. Take `O=C(CCBr)N1CCN(C(=O)CCBr)CC1`: the compound was classed as inactive.

In the case of `NC(N)=NCCN1CCCCCCC1`, the compound was called inactive. In the case of `C=CCSCC1Nc2cc(Cl)c(S(N)(=O)=O)cc2S(=O)(=O)N1` (configuration not stated), the compound was called inactive. Turning to `CCCCC1(COC(=O)CCC(=O)O)C(=O)N(c2ccccc2)N(c2ccccc2)C1=O`, the compound was called inactive. For `CC(N)CCCC(C)(C)O` (configuration not stated), the outcome was inactive. As for `OC(CCN1CCCC1)(c1ccccc1)C1CCCCC1` (configuration not stated), the compound was classed as inactive. With `O=c1[nH]cnc2nc[nH]c12`, the call was inactive. `Cc1ccsc1/C=C/C1=NCCCN1C`: the result was inactive. As to `Cc1onc(-c2ccccc2)c1-c1ccc(S(N)(=O)=O)cc1`, the outcome was inactive. As for `O=C(O)c1cc(=O)c2ccccc2o1`, the result was inactive. As for `Cc1c(NC(=O)c2cccnc2)c(=O)n(-c2ccccc2)n1C`, the result was inactive. Same read-out and setting: the value for `Cn1c([N+](=O)[O-])cnc1COC(N)=O` was “inactive”.
